Measurements as given in the supplement of paper PMC9694430.
Structures can show the parent of a compound that is named as a salt.

Columns and labels:
Assay in all cases: thermal shift delta Tm vs DMSO control; higher = stronger stabilization (binding)
Settings in all cases: 12.5 µM; protein concentration 2 µM
[1] = test system: LOC_OS02G45750-cb003
Procedure, shortened: (§1)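 Rice kinase domain constructs were expressed in E. coli, purified, and tested by differential scanning fluorimetry with compound added in DMSO. Each well of a 96-well plate held 19.5 μl of 2 μM kinase in 100 mM potassium phosphate pH 7.5, 150 mM NaCl, 10% glycerol and 5 × SYPRO Orange, and fluorescence was read from 25°C to 95°C at 0.05°C/s. The melting temperature shift is the mean of triplicates, taken against protein with DMSO alone after Boltzmann fitting.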

[2] = test system: LOC_OS02G54510-cb004
Procedure, shortened: as §1

[3] = test system: LOC_OS03G04050-cb001
Procedure, shortened: as §1

[4] = test system: LOC_OS03G12390-cb001
Procedure, shortened: as §1

[5] = test system: LOC_OS03G27990-cb004
Procedure, shortened: as §1

[6] = test system: LOC_OS03G50450-cb001
Procedure, shortened: as §1

[7] = test system: LOC_OS03G50810-cb003
Procedure, shortened: as §1

[8] = test system: LOC_OS04G35114-cb001
Procedure, shortened: as §1

[9] = test system: T1, LOC_OS04G38480-cb003
T1 sequence (whole entry): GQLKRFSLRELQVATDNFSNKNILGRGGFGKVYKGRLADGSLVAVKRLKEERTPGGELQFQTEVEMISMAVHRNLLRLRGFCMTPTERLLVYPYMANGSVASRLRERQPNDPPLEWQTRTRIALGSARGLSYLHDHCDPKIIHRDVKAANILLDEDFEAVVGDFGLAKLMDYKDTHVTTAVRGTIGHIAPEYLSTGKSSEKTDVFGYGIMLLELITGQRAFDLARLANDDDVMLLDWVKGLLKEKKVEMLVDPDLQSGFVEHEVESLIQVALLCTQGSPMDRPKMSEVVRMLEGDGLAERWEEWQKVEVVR
Procedure, shortened: as §1

[10] = test system: T2, LOC_OS04G41100-cb001
T2 sequence (whole entry): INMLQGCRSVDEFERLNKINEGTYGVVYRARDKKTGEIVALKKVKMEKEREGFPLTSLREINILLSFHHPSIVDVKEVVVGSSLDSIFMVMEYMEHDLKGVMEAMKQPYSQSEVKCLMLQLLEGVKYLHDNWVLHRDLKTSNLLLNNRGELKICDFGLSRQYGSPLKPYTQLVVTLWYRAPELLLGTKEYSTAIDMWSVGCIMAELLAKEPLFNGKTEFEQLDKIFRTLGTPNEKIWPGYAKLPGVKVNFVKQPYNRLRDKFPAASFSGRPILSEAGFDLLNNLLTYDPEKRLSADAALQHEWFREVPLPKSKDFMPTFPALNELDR
Procedure, shortened: as §1

[11] = test system: LOC_OS04G57630-cb004
Procedure, shortened: as §1

[12] = test system: LOC_OS05G07850-cb002
Procedure, shortened: as §1

[13] = test system: LOC_OS05G28520-cb001
Procedure, shortened: as §1

[14] = test system: LOC_OS05G30820-cb001
Procedure, shortened: as §1

[15] = test system: LOC_OS05G43570-cb004
Procedure, shortened: as §1

[16] = test system: T3, LOC_OS06G22820-cb001
T3 sequence (whole entry): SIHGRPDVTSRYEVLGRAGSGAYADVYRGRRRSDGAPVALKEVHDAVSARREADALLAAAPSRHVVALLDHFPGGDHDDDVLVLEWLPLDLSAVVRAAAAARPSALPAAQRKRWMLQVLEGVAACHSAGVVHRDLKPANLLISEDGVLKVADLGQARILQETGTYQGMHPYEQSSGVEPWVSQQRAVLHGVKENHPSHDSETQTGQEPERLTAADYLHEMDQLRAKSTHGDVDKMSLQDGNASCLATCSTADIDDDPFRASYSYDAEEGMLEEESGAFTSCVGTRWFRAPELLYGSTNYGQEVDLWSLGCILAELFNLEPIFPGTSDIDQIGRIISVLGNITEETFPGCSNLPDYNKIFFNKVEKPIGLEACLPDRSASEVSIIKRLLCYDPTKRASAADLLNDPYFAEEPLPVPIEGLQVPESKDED
Procedure, shortened: as §1

[17] = test system: LOC_OS07G06570-cb004
Procedure, shortened: as §1

[18] = test system: LOC_OS07G07230-cb001
Procedure, shortened: as §1

[19] = test system: LOC_OS05G16824-cb004
Procedure, shortened: as §1

[20] = test system: LOC_OS06G16330-cb003
Chain of LOC_OS06G16330-cb003 (as listed by the source): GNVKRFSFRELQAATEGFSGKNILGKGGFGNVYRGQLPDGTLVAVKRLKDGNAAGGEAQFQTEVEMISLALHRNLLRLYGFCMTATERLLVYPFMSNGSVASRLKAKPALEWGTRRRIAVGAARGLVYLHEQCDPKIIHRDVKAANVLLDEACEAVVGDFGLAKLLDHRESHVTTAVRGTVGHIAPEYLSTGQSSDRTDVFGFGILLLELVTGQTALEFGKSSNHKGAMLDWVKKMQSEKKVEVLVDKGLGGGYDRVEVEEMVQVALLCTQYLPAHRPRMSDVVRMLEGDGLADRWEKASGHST
Procedure, shortened: as §1

Row | Compound | thermal shift delta Tm [1] | thermal shift delta Tm [2] | thermal shift delta Tm [3] | thermal shift delta Tm [4] | thermal shift delta Tm [5] | thermal shift delta Tm [6] | thermal shift delta Tm [7] | thermal shift delta Tm [8] | thermal shift delta Tm [9] | thermal shift delta Tm [10] | thermal shift delta Tm [11] | thermal shift delta Tm [12] | thermal shift delta Tm [13] | thermal shift delta Tm [14] | thermal shift delta Tm [15] | thermal shift delta Tm [16] | thermal shift delta Tm [17] | thermal shift delta Tm [18] | thermal shift delta Tm [19] | thermal shift delta Tm [20]
1 | CCCCCCCCCCCCCCCCCCOP(=O)([O-])OC1CC[N+](C)(C)CC1 [Perifosine (KRX-0401)] | -1.3 °C | -1.77 °C | -3.06 °C | -3.5 °C | -2.47 °C | -2.45 °C | -1.54 °C | -3.56 °C | -0.3 °C | -0.69 °C | -0.56 °C | -0.07 °C | -1.23 °C | -0.15 °C | -0.61 °C | 0.39 °C | -2.82 °C | -2.65 °C |  | 
2 | COc1ccc([C@@H]2OC[C@H]3[C@@H]2CO[C@@H]3c2ccc(O[C@@H]3O[C@H](CO)[C@@H](O)[C@H](O)[C@H]3O)c(OC)c2)cc1OC [Forsythin] | 0.82 °C | -0.05 °C | 0.35 °C | 0.34 °C | 0.18 °C | 0.11 °C | 0.2 °C | -0.23 °C | -0.32 °C | -0.14 °C | -0.22 °C | -0.42 °C | 0.25 °C | -0.02 °C | 0.21 °C | 0.41 °C | 0.89 °C | 0.9 °C | -9.57 °C | -0.18 °C
3 | O=c1cc(N2CCOCC2)oc2c(-c3cccc4c3sc3ccccc34)cccc12 | 1.11 °C | 0.33 °C | 0.66 °C | -0.18 °C | 0.6 °C | 0.91 °C | 0.32 °C | 0.58 °C | 0.87 °C | -0.31 °C | -0.76 °C | 0.31 °C | 0.25 °C | 0.1 °C | -0.66 °C | 0.17 °C | 0.25 °C | -0.42 °C | -2.7 °C | -1.48 °C
4 | COc1cc2c3cc1Oc1c(OC)c(OC)cc4c1[C@@H](Cc1ccc(O)c(c1)Oc1ccc(cc1)C[C@@H]3N(C)CC2)N(C)CC4 [Berbamine (dihydrochloride)] | 0 °C | -0.14 °C | 0.28 °C | -0.42 °C | -0.08 °C | 0.16 °C | -0.29 °C | 0.22 °C | 0.37 °C | 0.23 °C | -0.01 °C | -0.48 °C | -0.11 °C | 0.47 °C | 0.27 °C | 0.13 °C | 0.83 °C | 0.33 °C | -7.42 °C | -0.31 °C
5 | Cc1ccccc1-n1c(Cn2nc(-c3cccc(O)c3)c3c(N)ncnc32)nc2cccc(C)c2c1=O | -2.16 °C | -0.05 °C | -0.24 °C | -0.5 °C |  | 0.05 °C | 0.27 °C | 0.34 °C |  |  |  | 0.71 °C | 0.91 °C | 0.79 °C | 0.31 °C |  |  | 1 °C | -1.12 °C | 
6 | COCCOc1cnc2ccn([C@H](C)c3nnc4c(F)cc(-c5cnn(C)c5)cn34)c(=O)c2c1 | 1.08 °C | -0.12 °C | 0.22 °C | -0.12 °C | 0.2 °C | 0.05 °C | -0.09 °C | 0.69 °C | 0.41 °C | 0.65 °C | 0.33 °C | 0.47 °C | 0.19 °C | 0.72 °C | 0.35 °C | 0.29 °C | 1.07 °C | 0.81 °C | -0.61 °C | 2.3 °C
7 | CCC[C@H](NC(=O)/C(C#N)=C/c1cccc(Br)n1)c1ccccc1 [Degrasyn (WP1130)] | -2.36 °C | -1.29 °C | 0.2 °C | -5.26 °C | -3.68 °C | -0.35 °C | -2.71 °C | -2.87 °C | 1.05 °C | -0.61 °C | -2.22 °C | -0.67 °C | -0.84 °C | 0.52 °C | -0.8 °C | 0.49 °C | -0.53 °C | 0.24 °C |  | -2.97 °C
8 | Cn1cc(-c2ccc3nnc(Sc4ccc5ncccc5c4)n3n2)cn1 | 0.93 °C | 0.23 °C | 0.63 °C | -0.22 °C | 0.45 °C | 0.82 °C | 0.32 °C | 0.81 °C | 1.04 °C | 0.48 °C | 0.16 °C | 0.32 °C | 0.44 °C | 0.68 °C | 0.24 °C | 0.36 °C | 1.36 °C | 0.51 °C | -3.78 °C | 0.16 °C
9 | C=CC(=O)N[C@H]1CCOC[C@H]1Nc1ncc2cc(-c3c(Cl)c(OC)cc(OC)c3Cl)ccc2n1 | 1.19 °C | -0.3 °C | 0.08 °C | -0.37 °C | -0.08 °C | 0.02 °C | -0.2 °C | 0.09 °C | 0.04 °C | 0.17 °C | 0.02 °C | 0.63 °C | 0.07 °C | 0 °C | -0.08 °C | 0.4 °C | 0.52 °C | 0.76 °C |  | -0.57 °C
10 | Cc1[nH]c(/C=C2\C(=O)Nc3ccc(S(=O)(=O)N(C)c4cccc(Cl)c4)cc32)c(C)c1C(=O)N1CCN(C)CC1 | 0 °C | 0.59 °C | 0.42 °C | 2.96 °C | 0.14 °C | -0.1 °C | 0 °C | 7.25 °C | 5.89 °C | 0.68 °C | 0.72 °C | 9.11 °C | 0.18 °C | 0.55 °C | -0.03 °C | 1 °C | 0.23 °C | 0.81 °C |  | -6.47 °C
11 | COc1cc(F)c(F)c(Nc2ccc(I)cc2F)c1NS(=O)(=O)C1(C[C@H](O)CO)CC1 [Refametinib (RDEA119, Bay 86-9766)] | 0.64 °C | 0.25 °C | 0.61 °C | 0.09 °C | 0.41 °C | 0.71 °C | 0.41 °C | 0.19 °C | 0.79 °C | 0.72 °C | 0.29 °C | 0.16 °C | 1.02 °C | 0.34 °C | 0.4 °C | 1.27 °C | 0.72 °C | 0.01 °C | -0.08 °C | 0.11 °C
